PubChem BioAssay AID1159580 (chemical genetic matrix, 2015)
In all, about 5,500 compounds went through this assay and about 2,000 (36%) were called active. Not shown: some 18% with an inconclusive outcome. Cut-off read from the data, not from the text of the source: active = normalized growth mostly below about 0.91 (no sharp cut-off); inconclusive = no clear call, values can overlap the other calls; inactive = mostly above about 0.92. The list shows a part of the results.

Assay: chemical genetic growth profiling, strain panel (AID 1159580);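 note: tested at 20 µM; growth read once vehicle control cultures reached saturation at 30 °C; 1 = growth at the plate median or of vehicle wells; lower values mean less growth of the strain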
Settings: growth OD
[1] = S. cerevisiae deletion strains, locus YAL013W, strain DEP1, hits give low values
[2] = S. cerevisiae deletion strains, locus YGR229C, strain SMI1, hits give low values
[3] = S. cerevisiae deletion strains, locus YJR075W, strain HOC1, hits give low values
[4] = S. cerevisiae deletion strains, locus YMR263W, strain SAP30, hits give low values
[5] = S. cerevisiae deletion strains, locus YMR307W, strain GAS1, hits give low values
[6] = S. cerevisiae deletion strains, locus YNL153C, strain GIM3, hits give low values
[7] = S. cerevisiae deletion strains, locus YNL322C, strain KRE1, hits give low values
[8] = S. cerevisiae deletion strains, locus YPL055C, strain LGE1, hits give low values
[9] = S. cerevisiae deletion strains, locus YPL241C, strain CIN2, hits give low values

Measured: normalized growth

C[C@H]1OC(n2cc(F)c(=O)[nH]c2=O)C(O)[C@@H]1O (stereo partly drawn)
inactive: [1] 1 | S. cerevisiae deletion strains, locus YBR021W, strain FUR4, hits give low values 1 | S. cerevisiae deletion strains, locus YBR229C, strain ROT2, hits give low values 1.01 | S. cerevisiae deletion strains, locus YCL029C, strain bik1, hits give low values 0.973 | S. cerevisiae deletion strains, locus YDL035C, strain GPR1, hits give low values 1 | S. cerevisiae deletion strains, locus YDL074C, strain BRE1, hits give low values 1.02 | S. cerevisiae deletion strains, locus YDL101C, strain DUN1, hits give low values 1 | S. cerevisiae deletion strains, locus YDL134C, strain PPH21, hits give low values 1 | S. cerevisiae deletion strains, locus YDL185W, strain tfp1, hits give low values 0.97 | S. cerevisiae deletion strains, locus YDL192W, strain arf1, hits give low values 0.97 | S. cerevisiae deletion strains, locus YDR101C, strain arx1, hits give low values 1 | S. cerevisiae deletion strains, locus YDR150W, strain NUM1, hits give low values 0.982 | S. cerevisiae deletion strains, locus YDR162C, strain NBP2, hits give low values 1.04 | S. cerevisiae deletion strains, locus YDR318W, strain mcm21, hits give low values 0.973 | S. cerevisiae deletion strains, locus YDR388W, hits give low values 0.986 | S. cerevisiae deletion strains, locus YDR502C, strain sam2, hits give low values 1 | S. cerevisiae deletion strains, locus YEL061C, strain CIN8, hits give low values 1 | S. cerevisiae deletion strains, locus YER110C, hits give low values 0.948 | S. cerevisiae deletion strains, locus YER155C, strain BEM2, hits give low values 0.995 | S. cerevisiae deletion strains, locus YER167W, strain BCK2, hits give low values 0.989 | S. cerevisiae deletion strains, locus YGL078C, strain dbp3, hits give low values 0.979 | S. cerevisiae deletion strains, locus YGL086W, strain mad1, hits give low values 0.957 | S. cerevisiae deletion strains, locus YGL248W, strain PDE1, hits give low values 1.01 | S. cerevisiae deletion strains, locus YGR078C, strain PAC10, hits give low values 1.02 | S. cerevisiae deletion strains, locus YGR135W, strain pre9, hits give low values 1 | [2] 1.03 | S. cerevisiae deletion strains, locus YGR252W, strain gcn5, hits give low values 1.01 | S. cerevisiae deletion strains, locus YHR030C, strain SLT2, hits give low values 0.996 | S. cerevisiae deletion strains, locus YHR079C, strain IRE1 (second series), hits give low values 0.985 | S. cerevisiae deletion strains, locus YHR094C, strain hxt1, hits give low values 0.968 | S. cerevisiae deletion strains, locus YHR129C, strain ARP1, hits give low values 1 | S. cerevisiae deletion strains, locus YHR200W, strain rpn10, hits give low values 0.969 | S. cerevisiae deletion strains, locus YIL066C, strain RNR3, hits give low values 0.99 | S. cerevisiae deletion strains, locus YIL073C, strain SPO22, hits give low values 0.894 | S. cerevisiae deletion strains, locus YIL125W, strain kgd1, hits give low values 0.973 | S. cerevisiae deletion strains, locus YIR030C, strain dcg1, hits give low values 0.982 | S. cerevisiae deletion strains, locus YJL095W, strain BCK1, hits give low values 1.04 | S. cerevisiae deletion strains, locus YJL134W, strain LCB3, hits give low values 1.01 | S. cerevisiae deletion strains, locus YJL168C, strain set2, hits give low values 0.993 | S. cerevisiae deletion strains, locus YJL187C, strain SWE1 (second series), hits give low values 1.01 | S. cerevisiae deletion strains, locus YJR043C, strain POL32, hits give low values 0.993 | [3] 1.01 | S. cerevisiae deletion strains, locus YKL009W, strain mrt4, hits give low values 0.959 | S. cerevisiae deletion strains, locus YKL068W, hits give low values 0.98 | S. cerevisiae deletion strains, locus YKL085W, strain MDH1 (second series), hits give low values 0.981 | S. cerevisiae deletion strains, locus YKL085W, strain MDH1, hits give low values 0.981 | S. cerevisiae deletion strains, locus YKL190W, strain CNB1, hits give low values 1 | S. cerevisiae deletion strains, locus YKR001C, strain vps1, hits give low values 0.966 | S. cerevisiae deletion strains, locus YLR039C, strain RIC1, hits give low values 0.994 | S. cerevisiae deletion strains, locus YLR058C, strain SHM2, hits give low values 0.993 | S. cerevisiae deletion strains, locus YLR102C, strain apc9, hits give low values 0.983 | S. cerevisiae deletion strains, locus YLR262C, strain YPT6, hits give low values 1 | S. cerevisiae deletion strains, locus YLR268W, strain sec22, hits give low values 0.995 | S. cerevisiae deletion strains, locus YLR330W, strain CHS5, hits give low values 0.994 | S. cerevisiae deletion strains, locus YLR342W, strain FKS1 (second series), hits give low values 0.991 | S. cerevisiae deletion strains, locus YLR371W, strain rom2, hits give low values 0.961 | S. cerevisiae deletion strains, locus YLR418C, strain cdc73, hits give low values 1.05 | S. cerevisiae deletion strains, locus YML016C, strain PPZ1, hits give low values 1 | S. cerevisiae deletion strains, locus YML032C, strain rad52, hits give low values 0.951 | S. cerevisiae deletion strains, locus YML124C, strain tub3, hits give low values 0.974 | S. cerevisiae deletion strains, locus YMR078C, strain ctf18, hits give low values 0.945 | S. cerevisiae deletion strains, locus YMR223W, strain ubp8, hits give low values 0.975 | [4] 1.02 | [5] 0.977 | S. cerevisiae deletion strains, locus YNL067W, strain RPL9B, hits give low values 1.02 | S. cerevisiae deletion strains, locus YNL128W, strain TEP1, hits give low values 1.01 | [6] 1.02 | S. cerevisiae deletion strains, locus YNL233W, strain BNI4, hits give low values 1.02 | S. cerevisiae deletion strains, locus YNL250W, strain rad50, hits give low values 0.984 | S. cerevisiae deletion strains, locus YNL271C, strain bni1, hits give low values 0.988 | S. cerevisiae deletion strains, locus YNL298W, strain CLA4, hits give low values 0.963 | S. cerevisiae deletion strains, locus YNL307C, strain MCK1, hits give low values 0.967 | [7] 0.998 | S. cerevisiae deletion strains, locus YNR052C, strain pop2, hits give low values 0.958 | S. cerevisiae deletion strains, locus YOL006C, strain TOP1, hits give low values 1.03 | S. cerevisiae deletion strains, locus YOL012C, strain htz1 1.08 | S. cerevisiae deletion strains, locus YOL147C, strain pex11, hits give low values 0.982 | S. cerevisiae deletion strains, locus YOR061W, strain CKA2, hits give low values 1.01 | S. cerevisiae deletion strains, locus YOR069W, strain VPS5, hits give low values 1 | S. cerevisiae deletion strains, locus YOR136W, strain idh2, hits give low values 0.983 | S. cerevisiae deletion strains, locus YOR144C, strain elg1, hits give low values 0.965 | S. cerevisiae deletion strains, locus YOR184W, strain ser1, hits give low values 0.921 | S. cerevisiae deletion strains, locus YOR316C, strain cot1, hits give low values 0.974 | [8] 1.02 | [9] 0.996 | S. cerevisiae deletion strains, locus YPR119W, strain clb2, hits give low values 0.985 | S. cerevisiae deletion strains, locus YPR141C, strain kar3, hits give low values 0.974 | S. cerevisiae deletion strains, locus YPR163C, strain tif3, hits give low values 0.964 | S. cerevisiae deletion strains, locus YPR167C, strain met16, hits give low values 0.988 | S. cerevisiae deletion strains, strain wtn01, hits give low values 0.994 | S. cerevisiae strains, strain wild type, hits give low values 1

C[C@H]1O[C@@H](n2cc(F)c(=O)[nH]c2=O)[C@H](O)[C@@H]1O
inactive: [1] 1.04 | S. cerevisiae deletion strains, locus YAL040C, strain CLN3, hits give low values 1 | S. cerevisiae deletion strains, locus YCL061C, strain MRC1 (second series), hits give low values 1.01 | S. cerevisiae deletion strains, locus YDR363W, strain ESC2, hits give low values 1.02 | S. cerevisiae deletion strains, locus YER002W, strain NOP16, hits give low values 1.04 | [2] 1.07 | [3] 1.01 | [4] 1.01 | [5] 1 | [6] 1.02 | S. cerevisiae deletion strains, locus YNL175C, strain NOP13, hits give low values 1 | S. cerevisiae deletion strains, locus YNL197C, strain WHI3, hits give low values 1 | S. cerevisiae deletion strains, locus YNL224C, strain SQS1, hits give low values 0.984 | [7] 1.02 | S. cerevisiae deletion strains, locus YOR083W, strain WHI5 (second series), hits give low values 1.01 | [8] 1.02 | [9] 1.01
